16 molecules from PubChem BioAssay can be followed below.

Activity calls are given as the source filed them.

For assay [1], the system named is PRMT1 (protein arginine N-methyltransferase 1). As to the kind of experiment: PRMT1 binders on small-molecule microarrays, primary screen, biochemical, small-molecule microarray, 635 nm fluorescence (AID 1088).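 Also: binding of Prmt1 protein to compounds spotted on small-molecule microarray slides.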 The note with it: small-molecule microarray binding, higher = more signal.
Assay [2] is described as follows: yeast growth modulation, basal conditions, primary screen, YJM789 clinical isolate, OD600, 24 h (AID 1089).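 Also: growth of clinical yeast isolate S. cerevisiae YJM 789 seeded 1000 cells per well; test concentration not given here.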 The settings on record: S. cerevisiae YJM789 growth; higher = more signal, called active from +8 up or from −8 down unless noted.
Assay [3] can be described thus: fission yeast growth modulation, primary screen, strain 972, OD600, 24 h, no modulator (AID 1090).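 Also: basal condition with compound alone and no growth modifier present; test concentration not given here.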 The settings on record: S. pombe 972 growth; higher = more signal, called active from +8 up or from −8 down unless noted.
Assay [4] can be described thus: S. cerevisiae growth modulation with rapamycin, primary screen, strain BY4716, OD600, 96 h (AID 1091). Also: test concentration not given here. The settings on record: higher = more signal, called active from +8 up or from −8 down unless noted.
Assay [5] concerns the target Torsin-1A-interacting protein 2 (Homo sapiens) (UniProt Q8NFQ8). As to the kind of experiment: LULL1 binders on small-molecule microarray, primary screen, cell lysate, human LULL1 lysate, 635/667 nm fluorescence (AID 1092).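 Also: probe is lysate of COS7 cells overexpressing human LULL1; score merges per-feature 667 nm fluorescence with signal-to-noise.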 The note with it: hLULL1 lysate binding, 635 nm fluorescence, higher = more signal.
Assay [6] can be described thus: E. coli growth modulation, two-sided OD650, primary screen, E. coli filamentation project, strain DRC41, 24 h (AID 1093).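 Also: MC1000 strain lacking acrAB efflux and sulA so SOS filamentation is blocked; test concentration not given here.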 The note with it: OD650, 24 h; higher = more signal, called active from +8 up or from −8 down unless noted.
A short description of assay [7]: small-molecule microarray binders of probe aLefty2, primary screen, biochemical, biotinylated probe, 635/667 nm fluorescence (AID 1094).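 Also: score merges spot fluorescence near 667 nm with spot signal-to-noise ratio.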 The note with it: higher = more signal; small-molecule microarray, probe aLefty2, fluorescence unless noted.
The subject of assay [8] is Noggin (protein binding on small-molecule microarray). As to the kind of experiment: Noggin binders on small-molecule microarray, primary screen, biochemical, 635/667 nm fluorescence (AID 1095).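 Also: score merges 667 nm feature fluorescence with signal to noise over triplicate slides.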 The settings on record: 635 nm fluorescence, higher = more signal.
The target of assay [9] is Neurogenic locus notch homolog protein 3 (Homo sapiens) (UniProt Q9UM47). As to the kind of experiment: NOTCH3 binders on small-molecule microarray, primary screen, biochemical, 635/667 nm fluorescence (AID 1096). The settings on record: NOTCH3 binding, 635 nm fluorescence, higher = more signal.
Assay [10] can be described thus: small-molecule microarray binders of probe aEGFR, primary screen, biochemical, biotinylated probe, 635/667 nm fluorescence (AID 1097).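 Also: probe is a biotinylated anti-EGFR antibody binding compounds printed on slides; score combines fluorescence near 667 nm and signal to noise of each spot.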 The settings on record: higher = more signal; small-molecule microarray, probe aEGFR, fluorescence unless noted.

Sequence of Neurogenic locus notch homolog protein 3 (Homo sapiens) (Q9UM47 whole entry, looked up): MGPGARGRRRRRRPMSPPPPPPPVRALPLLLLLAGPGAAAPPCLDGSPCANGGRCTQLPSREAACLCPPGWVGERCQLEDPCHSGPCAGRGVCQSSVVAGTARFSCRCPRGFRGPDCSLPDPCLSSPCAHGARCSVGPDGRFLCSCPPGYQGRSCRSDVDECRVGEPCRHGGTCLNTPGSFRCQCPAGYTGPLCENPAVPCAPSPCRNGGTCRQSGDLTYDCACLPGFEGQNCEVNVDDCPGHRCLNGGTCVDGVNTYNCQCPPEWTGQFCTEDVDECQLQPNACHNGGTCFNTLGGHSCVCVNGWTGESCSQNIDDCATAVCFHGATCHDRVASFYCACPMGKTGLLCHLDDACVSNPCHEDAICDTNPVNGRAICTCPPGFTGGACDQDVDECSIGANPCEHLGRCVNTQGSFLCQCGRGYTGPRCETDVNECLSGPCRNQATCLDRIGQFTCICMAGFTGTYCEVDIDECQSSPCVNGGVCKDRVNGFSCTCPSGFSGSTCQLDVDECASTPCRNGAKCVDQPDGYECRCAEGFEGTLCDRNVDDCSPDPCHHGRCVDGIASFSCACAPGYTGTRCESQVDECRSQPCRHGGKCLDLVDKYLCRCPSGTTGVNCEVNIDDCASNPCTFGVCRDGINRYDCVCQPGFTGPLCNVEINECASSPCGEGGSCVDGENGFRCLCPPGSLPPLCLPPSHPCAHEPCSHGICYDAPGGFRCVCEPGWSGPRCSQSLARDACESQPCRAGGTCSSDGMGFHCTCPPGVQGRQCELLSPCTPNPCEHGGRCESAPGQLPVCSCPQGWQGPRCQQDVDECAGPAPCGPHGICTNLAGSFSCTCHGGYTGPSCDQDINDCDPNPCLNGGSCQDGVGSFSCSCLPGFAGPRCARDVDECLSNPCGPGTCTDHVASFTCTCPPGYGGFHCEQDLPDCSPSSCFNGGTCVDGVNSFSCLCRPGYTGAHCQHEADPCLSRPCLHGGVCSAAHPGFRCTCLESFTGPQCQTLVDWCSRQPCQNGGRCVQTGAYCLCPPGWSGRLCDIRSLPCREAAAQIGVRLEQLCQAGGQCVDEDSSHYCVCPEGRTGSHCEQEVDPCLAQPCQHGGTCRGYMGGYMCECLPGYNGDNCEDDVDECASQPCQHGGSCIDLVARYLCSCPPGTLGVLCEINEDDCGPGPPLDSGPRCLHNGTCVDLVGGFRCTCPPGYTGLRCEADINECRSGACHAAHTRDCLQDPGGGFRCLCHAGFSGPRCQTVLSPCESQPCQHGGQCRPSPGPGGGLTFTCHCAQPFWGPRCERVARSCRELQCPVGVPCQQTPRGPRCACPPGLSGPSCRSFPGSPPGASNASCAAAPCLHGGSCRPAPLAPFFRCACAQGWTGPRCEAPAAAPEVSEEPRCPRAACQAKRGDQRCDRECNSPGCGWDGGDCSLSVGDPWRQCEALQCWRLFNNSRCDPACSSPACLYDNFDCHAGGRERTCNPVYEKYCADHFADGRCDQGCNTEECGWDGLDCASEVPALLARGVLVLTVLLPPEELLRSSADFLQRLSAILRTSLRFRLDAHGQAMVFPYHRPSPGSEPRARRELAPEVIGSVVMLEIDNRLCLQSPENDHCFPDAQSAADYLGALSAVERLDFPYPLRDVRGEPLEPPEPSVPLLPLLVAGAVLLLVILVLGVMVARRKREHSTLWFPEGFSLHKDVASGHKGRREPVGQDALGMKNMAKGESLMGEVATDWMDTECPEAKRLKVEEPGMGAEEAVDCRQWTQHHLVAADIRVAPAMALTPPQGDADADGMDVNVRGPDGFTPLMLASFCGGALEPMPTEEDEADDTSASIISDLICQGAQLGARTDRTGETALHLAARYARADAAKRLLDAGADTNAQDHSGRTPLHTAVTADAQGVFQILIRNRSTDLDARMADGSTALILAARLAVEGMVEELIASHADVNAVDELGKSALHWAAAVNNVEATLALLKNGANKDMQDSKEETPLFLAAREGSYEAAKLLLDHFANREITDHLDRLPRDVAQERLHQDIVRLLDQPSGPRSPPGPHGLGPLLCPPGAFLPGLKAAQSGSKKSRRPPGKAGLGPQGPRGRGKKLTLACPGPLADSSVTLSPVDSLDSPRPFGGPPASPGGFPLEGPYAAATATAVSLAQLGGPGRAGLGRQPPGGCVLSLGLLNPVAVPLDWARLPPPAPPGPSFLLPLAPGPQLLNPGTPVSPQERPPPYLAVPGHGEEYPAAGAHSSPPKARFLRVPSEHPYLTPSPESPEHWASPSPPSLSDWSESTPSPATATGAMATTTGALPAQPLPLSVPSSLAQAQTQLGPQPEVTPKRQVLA
Sequence of Torsin-1A-interacting protein 2 (Homo sapiens) (Q8NFQ8 whole entry, looked up): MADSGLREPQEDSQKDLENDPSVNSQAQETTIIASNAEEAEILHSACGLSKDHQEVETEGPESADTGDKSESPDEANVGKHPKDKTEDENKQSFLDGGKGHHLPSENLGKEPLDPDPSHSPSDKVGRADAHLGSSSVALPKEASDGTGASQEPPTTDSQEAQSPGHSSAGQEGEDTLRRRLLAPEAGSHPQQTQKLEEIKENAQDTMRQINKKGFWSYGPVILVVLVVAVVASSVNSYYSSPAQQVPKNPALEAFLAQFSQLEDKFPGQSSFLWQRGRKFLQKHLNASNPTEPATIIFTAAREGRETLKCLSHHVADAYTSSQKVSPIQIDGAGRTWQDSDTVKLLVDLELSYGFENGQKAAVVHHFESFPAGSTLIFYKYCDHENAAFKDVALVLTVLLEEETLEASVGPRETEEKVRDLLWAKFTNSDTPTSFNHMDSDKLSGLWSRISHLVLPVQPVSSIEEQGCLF

Consider `C=C(CC1(CNP(=O)(c2ccccc2)c2ccccc2)CC1)c1ccccc1`, for which the composite z-score in [1] is -0.683; in assay [5] it was 1.98; in assay [7] it was -0.0934; in assay [8] it was -0.682; in assay [9], -0.343; in [10], -0.0493. Moreover, the z-score is 0.0836 (inactive) in assay [2], 1.79 (inactive) in assay [3], -0.165 (inactive) in assay [4] and 0.0375 (inactive) in [6].

Turning to `C=C(CC1(C(C)NP(=O)(c2ccccc2)c2ccccc2)CC1)c1ccccc1` (stereo not given), the composite z-score in [1] is 0.144; in assay [5] it was 3.44; in assay [7], -0.119; in assay [8], -0.344; in assay [9], 0.673; in assay [10] it was -0.135. The z-score in assay [2] is -1.47 (inactive); in assay [3], -5.37 (inactive); in assay [4], -3 (inactive); in assay [6], -0.74 (inactive).

Turning to `C[C@H]1O[C@H]2C3=C(C(=O)[C@@H]4O[C@@H]4[C@@H]3O)[C@@H]1[C@@H]1[C@@H](C)OC=C3[C@@H](O)[C@H]4O[C@H]4C(=O)[C@]312`, the composite z-score is -1.42 in assay [1]; -0.697 in [5]; -0.166 in assay [7]; -0.394 in [8]; -1.62 in [9]; -0.0238 in assay [10]. For the same molecule, the z-score in assay [2] was -1.16 (inactive); in assay [3] it was -0.568 (inactive); in assay [4] it was -0.584 (inactive); in assay [6] it was -0.529 (inactive).

As for `COC(=O)NCC=Cc1nc(CCC=CC(=O)O[C@H]2CC3CC(=O)O[C@@H](C=CCC(C)C)C[C@@H]4CC[C@H](C)[C@@H](C[C@@H](OC)C[C@H](C2)O3)O4)co1`, the composite z-score in [1] is -1.35; in assay [5], -0.562; in assay [7] it was -0.174; in assay [8] it was -0.593; in [9] it was -2; in [10] it was -0.201. Moreover, the z-score was -1.77 (inactive) in assay [2], -4.74 (inactive) in assay [3], -0.209 (inactive) in assay [4] and 0.162 (inactive) in assay [6].

`CCc1cc2c(nc1CC)CCN(CCC(C)=NOC)C2`: the composite z-score in assay [1] was 0.766; in assay [5] it was 0.839; in assay [7] it was 0.327; in assay [8], 0.601; in assay [9], 0.0855; in assay [10] it was 0.0631. The z-score in assay [2] is 0.259 (inactive); in assay [3] it was -1.54 (inactive); in assay [4] it was -0.21 (inactive); in assay [6] it was -0.0797 (inactive).

Turning to `COC(=O)[C@H]1[C@@H](O)[C@@]2(O)c3c(OC)cc(OC)cc3O[C@@]2(c2ccc(OC)cc2)[C@@H]1c1ccccc1`, the composite z-score in assay [1] is 0.002; in [5], 0.485; in [7], -0.221; in assay [8] it was 0.782; in assay [9], 0.708; in assay [10] it was -0.0714. Moreover, the z-score in assay [2] was -0.543 (inactive); in assay [3], -2.36 (inactive); in [4], 0.118 (inactive); in assay [6], 0.449 (inactive).

For `CCCC[C@@H]1C[C@H]1[C@@H](NP(=O)(c1ccccc1)c1ccccc1)c1ccc(Cl)cc1`, the composite z-score in [1] was -0.571; in assay [5], 0.748; in [7], 0.195; in [8], -1.67; in [9], -0.582; in assay [10], -0.263. Moreover, the z-score in assay [2] was -0.513 (inactive); in assay [3], -10.8 (active); in assay [4], 0.0654 (inactive); in [6], -0.412 (inactive).

On to `CN1CCc2nc(CO)c(CO)cc2C1`, for which the composite z-score in [1] is -0.121; in assay [5], 0.277; in assay [7], -0.0912; in assay [8], 0.543; in assay [9], 0.765; in assay [10], 0.0668. The z-score in [2] was 0.909 (inactive); in [3], 0.772 (inactive); in assay [4], 1.47 (inactive); in [6], 0.077 (inactive).

On to `CCCc1cc2c(n1Cc1ccco1)C(C)C1CN(C(=O)c3ccccc3)C(C)(C(=O)OC)C21` (stereo not given), for which the composite z-score in assay [1] was found to be 0.254; in assay [5] it was 2.03; in assay [7], 0.849; in assay [8], 0.025; in assay [9], 1.09; in assay [10], 0.337. Besides, the z-score in assay [2] is -0.0941 (inactive); in [3], -0.154 (inactive); in [4] it was 0.444 (inactive); in assay [6], -0.773 (inactive).

In the case of `c1ccc(-c2cc3c(nc2-c2ccccc2)CCNC3)cc1`, the composite z-score is -0.93 in assay [1]; -0.908 in [5]; -0.0831 in assay [7]; 0.297 in [8]; -0.73 in assay [9]; -0.238 in [10]. In addition, the z-score in [2] was 0.52 (inactive); in assay [3], 0.538 (inactive); in assay [4], 2.17 (inactive); in assay [6] it was -0.0201 (inactive).

Turning to `CCOC(=O)[C@H]1CC=C2C(=O)Oc3ccc(Br)cc3[C@@H]21`, the composite z-score is 1.41 in [1]; 2.61 in assay [5]; -0.183 in [7]; -0.701 in [8]; 0.428 in [9]; -0.249 in assay [10]. The z-score was -24.8 (active) in assay [2], -16.2 (active) in assay [3], -1.8 (inactive) in assay [4] and -0.369 (inactive) in [6].

As for `CCCc1cc2c(n1Cc1cccc(Cl)c1)C(C)C1CN(C(=O)c3ccccc3)C(C)(C(=O)OC)C21` (stereo not given), the composite z-score in [1] is -0.287; in [5], 3.21; in [7] it was 0.411; in assay [8], -0.146; in [9], 1.11; in assay [10] it was 0.118. Besides, the z-score was -0.319 (inactive) in assay [2], 0.431 (inactive) in assay [3], 0.282 (inactive) in assay [4] and -0.449 (inactive) in [6].

For `CCCC=C(CCC)[C@@H](NP(=O)(c1ccccc1)c1ccccc1)c1ccccc1`, the composite z-score is 0.905 in assay [1]; 0.732 in [5]; -0.17 in [7]; 1.11 in [8]; 0.474 in assay [9]; -0.106 in [10]. In addition, the z-score in assay [2] was -0.564 (inactive); in assay [3], 0.652 (inactive); in assay [4], 0.0781 (inactive); in assay [6], -0.431 (inactive).

As for `CCCc1cc2c(n1Cc1ccc(C)cc1)C(C)C1CN(C(=O)c3ccccc3)C(C)(C(=O)OC)C21` (stereo not given), the composite z-score in assay [1] was 0.0451; in [5] it was 3.08; in assay [7] it was 1.02; in [8], -0.366; in [9] it was 1.11; in assay [10], 0.834. Besides, the z-score in assay [2] is -1.78 (inactive); in assay [3], 0.625 (inactive); in assay [4] it was -0.689 (inactive); in assay [6], -0.694 (inactive).

In the case of `COC(=O)C1(C)C=C2C(=C(C)C(=O)C2C)CN1` (stereo not given), the composite z-score was -0.289 in assay [1]; -0.132 in assay [5]; -0.0175 in [7]; -1 in assay [8]; -1.2 in assay [9]; -0.139 in [10]. Besides, the z-score in assay [2] is 0.957 (inactive); in [3], 0.437 (inactive); in assay [4], 1.14 (inactive); in [6] it was -1.5 (inactive).

On to `COC(=O)[C@@]1(Cc2ccccc2)[C@H]2c3cc(C(=O)N(C)C)n(C)c3C[C@H]2CN1C(=O)c1ccccc1`, for which the composite z-score is -0.0444 in [1]; 3.35 in assay [5]; 0.402 in assay [7]; -0.73 in [8]; -0.0403 in assay [9]; -0.0391 in [10]. In addition, the z-score was 0.16 (inactive) in assay [2], 0.923 (inactive) in assay [3], 0.462 (inactive) in assay [4] and 0.0234 (inactive) in [6].
